The values below come from PubChem BioAssay.

Assay [1] concerns the target Nuclear receptor coactivator 1 (Homo sapiens) (UniProt Q15788). The assay is described as follows: NCOA1 GAL4-fusion reporter inhibition – cell-based, luminescence, quadruplicate, confirmation (AID 588820).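 Note: 0% = DMSO wells and 100% = gossypol 36 µM treated wells.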 The settings on record: HEK293 GAL4-SRC1 luciferase reporter, at 3.6 µM, hits give high values.
Assay [2] in a line: repression of VP16-driven luciferase reporter – cell-based, luminescence, high throughput, counter-screen for SRC1 inhibitor project (AID 588824; in the data active = inhibition above about 25%). The settings on record: cell-based VP16 transactivation luciferase luminescence; at 3.6 µM; hits give high values. In general terms: Reporter assays use an easily measured gene product as a stand-in for the process of interest.
Assay [3] concerns the target Nuclear receptor coactivator 3 (Homo sapiens) (UniProt Q9Y6Q9). Put plainly: NCOA3 GAL4-fusion reporter inhibition – cell-based, luminescence, quadruplicate, confirmation (AID 588792;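 active = mean inhibition over 43.08%, the solvent-only control mean plus 3 SD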;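 note: 0% = DMSO treated cells and 100% = gossypol at 36 µM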). The settings on record: HEK293 GAL4-SRC3 luciferase reporter, at 3.6 µM, hits give high values.
In assay [4] the test system is transactivating tegument protein VP16 (Human herpesvirus 1), Gal4-VP16 luciferase reporter. Put plainly: repression of VP16-driven luciferase reporter – cell-based, luminescence, high throughput, counter-screen for SRC3 inhibitor project (AID 588794; in the data active = inhibition above about 30%). As to conditions: mammalian cells, at 3.6 µM, hits give high values.
Assay [5] concerns the target Receptor-interacting serine/threonine-protein kinase 2 (Homo sapiens) (UniProt O43353). Put plainly: inhibitors of RIPK2 association with NOD2 – fluorescence, CHO cells, BLA complementation, triplicate, confirmation (AID 624370;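 active = mean inhibition across replicates above a set limit taken from the earlier primary screen, cut at about 21% in these data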;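 note: 0% = DMSO-only wells and the high end = clavulanate BLA-blocked wells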). The settings on record: CCF4 FRET, at 4.98 µM, hits give high values.
Assay [6] is described as follows: BLA reporter readout interference – cell-based, CHO-K1 CMV-bla, CCF4 FRET, fluorescence, artefact control for NOD2-RIPK2 interaction inhibitor project, confirmation (AID 624371;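 active = mean inhibition above the low-control mean inhibition plus three low-control SD, cut at about 11% in these data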;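 note: 0% = DMSO only wells and 100% = clavulanate high control wells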). The settings on record: CCF4 FRET ratio, counterscreen, at 4.98 µM, hits give high values.
Assay [7] concerns the target Photoreceptor-specific nuclear receptor (Homo sapiens) (UniProt Q9Y5X4). Put plainly: retest of NR2E3-NCOR disrupting agonists – cell-based, luminescence, CHO-S two-hybrid, confirmation (AID 624378;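 active = average inhibition above a cutoff equal to the mean inhibition of all tested compounds plus one SD, cut at about 70% in these data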;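 note: 0% = DMSO in NR2E3 cells and 100% = DMSO in cells lacking NR2E3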). The settings on record: CHO-S mammalian two-hybrid NR2E3-NCOR, luciferase luminescence; at 3.98 µM; hits give high values.
A short description of assay [8]: nonselective effects on VP16 transactivation – cell-based, luminescence, CHO-S, high throughput, counter-screen for NR2E3 agonist project, confirmation (AID 624379;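 active = mean inhibition above a cutoff equal to the average over all tested compounds plus one standard deviation, cut at about 70% in these data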;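 note: luciferase from a UAS reporter driven by GAL4-VP16 transactivation; 0% = DMSO with VP16-transfected cells and 100% = DMSO with cells lacking VP16; higher means less reporter light so more repression of VP16 activity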). The settings on record: CHO-S GAL4-VP16 luciferase reporter, at 3.98 µM, hits give high values. In general terms: Counterscreens check selectivity or assay interference.
A short description of assay [9]: StAR promoter reporter inhibitors, counter-screen for LRH-1 inverse agonist project, cell-based, luminescence, high throughput (AID 651611; in the data active = inhibition above about 28%). As to conditions: StAR promoter luciferase reporter counterscreen, at 3.6 µM, hits give high values.
Assay [10] deals with Nuclear receptor subfamily 5 group A member 2 (Homo sapiens) (UniProt O00482). Put plainly: NR5A2 activity suppression in reporter cells – cell-based, luminescence, confirmation (AID 651613; in the data active = inhibition above about 42%;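 note: HEK293T cells co-transfected with LRH-1 and StAR promoter luciferase reporter; 0% = vehicle wells and 100% = parental cells lacking receptor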). As to conditions: cell-based LRH-1 luciferase reporter, inverse agonism; at 3.6 µM; hits give high values.
For assay [11], the target named is Steroidogenic factor 1 (Homo sapiens) (UniProt Q13285). Put plainly: inverse agonism at SF1 nuclear receptor – cell-based, luminescence, high throughput, counter-screen for LRH-1 inverse agonist project (AID 651614; in the data active = inhibition above about 44%;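 note: cells cotransfected with StAR promoter reporter and SF1 expression vector; 0% = vehicle on cells with receptor and 100% = vehicle on cells lacking receptor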). As to conditions: cell-based SF1 luciferase reporter, at 3.6 µM, hits give high values.
Assay [12] in a line: compounds suppressing VP16-driven luciferase signal – cell-based, luminescence, high throughput, counter-screen for LRH-1 inverse agonist project (AID 651615; in the data active = inhibition above about 33%). As to conditions: Gal4-VP16 luciferase reporter cells, at 3.6 µM, hits give high values.
Assay [13] deals with transactivating tegument protein VP16 (Human herpesvirus 1). Put plainly: compounds suppressing VP16-driven luciferase signal – cell-based, luminescence, single concentration, counter-screen for SRC2 inhibitor project (AID 652007; in the data active = inhibition above about 36%). The settings on record: cell-based VP16 transactivation luciferase reporter, at 8.9 µM, hits give high values.
For assay [14], the target named is Nuclear receptor coactivator 2 (Homo sapiens) (UniProt Q15596). Put plainly: inhibition of GAL4-SRC2 driven luciferase expression – cell-based, luminescence, HEK293, triplicate, confirmation (AID 652008;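 active = mean inhibition above 46.5%, the solvent-only control mean plus 3 SD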;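 note: 0% = DMSO-treated cells and 100% = Gossypol at 36 µM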). The settings on record: HEK293 GAL4-SRC2 luciferase reporter, at 8.9 µM, hits give high values.

Molecules are shown by their SMILES. Values without a mark were called inactive. The list shows a part of the results. Active and inactive are the calls of the source.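 Rule for the calls, unless noted: active = mean inhibition above 46.68%, the untreated control wells mean plus 3 SD; inactive = the rest.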

Nuclear receptor coactivator 3 (Homo sapiens), sequence (Q9Y6Q9 whole entry, looked up, the tested form may be a part): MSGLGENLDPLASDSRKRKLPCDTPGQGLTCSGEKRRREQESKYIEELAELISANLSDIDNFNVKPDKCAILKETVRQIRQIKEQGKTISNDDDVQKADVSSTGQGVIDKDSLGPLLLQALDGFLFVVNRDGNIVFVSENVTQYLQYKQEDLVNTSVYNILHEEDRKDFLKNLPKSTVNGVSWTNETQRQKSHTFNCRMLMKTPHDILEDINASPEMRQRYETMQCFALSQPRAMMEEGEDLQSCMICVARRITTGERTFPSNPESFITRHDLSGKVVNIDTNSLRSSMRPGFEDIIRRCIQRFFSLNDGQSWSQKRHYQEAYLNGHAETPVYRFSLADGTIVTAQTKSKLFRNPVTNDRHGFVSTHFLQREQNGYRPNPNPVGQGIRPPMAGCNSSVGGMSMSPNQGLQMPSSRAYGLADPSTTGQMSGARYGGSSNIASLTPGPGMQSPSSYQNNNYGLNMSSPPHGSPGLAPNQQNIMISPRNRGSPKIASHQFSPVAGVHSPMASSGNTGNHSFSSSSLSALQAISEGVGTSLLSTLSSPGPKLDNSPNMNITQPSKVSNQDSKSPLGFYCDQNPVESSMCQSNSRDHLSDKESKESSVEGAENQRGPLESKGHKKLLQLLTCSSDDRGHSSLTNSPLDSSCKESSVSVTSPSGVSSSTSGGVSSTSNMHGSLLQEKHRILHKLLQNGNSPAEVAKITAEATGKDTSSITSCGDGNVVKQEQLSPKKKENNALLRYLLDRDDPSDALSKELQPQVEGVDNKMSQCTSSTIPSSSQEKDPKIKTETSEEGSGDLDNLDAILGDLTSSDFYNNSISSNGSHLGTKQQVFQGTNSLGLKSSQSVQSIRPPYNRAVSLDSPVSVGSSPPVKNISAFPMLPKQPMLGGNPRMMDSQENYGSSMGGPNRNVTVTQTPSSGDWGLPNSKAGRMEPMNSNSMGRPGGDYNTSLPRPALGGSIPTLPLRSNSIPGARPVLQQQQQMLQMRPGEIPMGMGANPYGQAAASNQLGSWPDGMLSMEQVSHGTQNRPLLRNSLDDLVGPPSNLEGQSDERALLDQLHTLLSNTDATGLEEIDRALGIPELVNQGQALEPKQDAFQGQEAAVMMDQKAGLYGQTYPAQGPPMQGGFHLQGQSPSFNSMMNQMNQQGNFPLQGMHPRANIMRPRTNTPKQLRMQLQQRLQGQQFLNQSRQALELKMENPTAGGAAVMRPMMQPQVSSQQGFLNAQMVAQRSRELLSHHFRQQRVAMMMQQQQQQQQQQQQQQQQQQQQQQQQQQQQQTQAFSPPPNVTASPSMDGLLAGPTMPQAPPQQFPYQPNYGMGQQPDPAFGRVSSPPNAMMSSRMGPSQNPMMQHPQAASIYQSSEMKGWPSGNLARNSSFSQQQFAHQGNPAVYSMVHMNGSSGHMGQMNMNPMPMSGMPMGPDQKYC
Steroidogenic factor 1 (Homo sapiens), sequence (Q13285 whole entry, looked up, the tested form may be a part): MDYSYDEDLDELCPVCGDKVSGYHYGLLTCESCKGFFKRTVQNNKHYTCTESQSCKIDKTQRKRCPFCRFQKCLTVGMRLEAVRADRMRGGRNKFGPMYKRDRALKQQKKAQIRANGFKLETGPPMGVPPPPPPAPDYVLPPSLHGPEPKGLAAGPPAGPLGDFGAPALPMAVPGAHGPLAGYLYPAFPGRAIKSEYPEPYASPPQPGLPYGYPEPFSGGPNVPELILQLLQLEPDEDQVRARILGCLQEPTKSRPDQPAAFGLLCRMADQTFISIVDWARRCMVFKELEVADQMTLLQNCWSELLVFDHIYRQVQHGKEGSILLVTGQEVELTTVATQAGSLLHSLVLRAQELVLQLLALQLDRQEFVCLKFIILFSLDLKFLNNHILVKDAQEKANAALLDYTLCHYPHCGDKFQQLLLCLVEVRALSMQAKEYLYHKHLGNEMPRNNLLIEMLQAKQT
Nuclear receptor subfamily 5 group A member 2 (Homo sapiens), sequence (O00482 whole entry, looked up): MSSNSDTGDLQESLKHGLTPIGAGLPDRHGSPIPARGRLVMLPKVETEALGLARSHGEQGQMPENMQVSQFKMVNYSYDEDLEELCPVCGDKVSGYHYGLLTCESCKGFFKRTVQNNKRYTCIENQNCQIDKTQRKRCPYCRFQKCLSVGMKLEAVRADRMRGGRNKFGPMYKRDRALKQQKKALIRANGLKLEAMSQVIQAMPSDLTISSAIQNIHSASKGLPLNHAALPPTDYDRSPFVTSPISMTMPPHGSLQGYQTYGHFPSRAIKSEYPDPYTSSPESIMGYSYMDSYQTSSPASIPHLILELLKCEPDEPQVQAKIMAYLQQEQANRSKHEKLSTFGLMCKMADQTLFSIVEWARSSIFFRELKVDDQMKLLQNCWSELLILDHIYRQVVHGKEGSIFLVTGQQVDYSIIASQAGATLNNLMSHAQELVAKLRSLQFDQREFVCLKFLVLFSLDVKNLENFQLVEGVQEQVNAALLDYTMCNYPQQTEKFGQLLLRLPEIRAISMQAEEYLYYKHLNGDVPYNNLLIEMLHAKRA
Nuclear receptor coactivator 2 (Homo sapiens), sequence (Q15596 whole entry, looked up, the tested form may be a part): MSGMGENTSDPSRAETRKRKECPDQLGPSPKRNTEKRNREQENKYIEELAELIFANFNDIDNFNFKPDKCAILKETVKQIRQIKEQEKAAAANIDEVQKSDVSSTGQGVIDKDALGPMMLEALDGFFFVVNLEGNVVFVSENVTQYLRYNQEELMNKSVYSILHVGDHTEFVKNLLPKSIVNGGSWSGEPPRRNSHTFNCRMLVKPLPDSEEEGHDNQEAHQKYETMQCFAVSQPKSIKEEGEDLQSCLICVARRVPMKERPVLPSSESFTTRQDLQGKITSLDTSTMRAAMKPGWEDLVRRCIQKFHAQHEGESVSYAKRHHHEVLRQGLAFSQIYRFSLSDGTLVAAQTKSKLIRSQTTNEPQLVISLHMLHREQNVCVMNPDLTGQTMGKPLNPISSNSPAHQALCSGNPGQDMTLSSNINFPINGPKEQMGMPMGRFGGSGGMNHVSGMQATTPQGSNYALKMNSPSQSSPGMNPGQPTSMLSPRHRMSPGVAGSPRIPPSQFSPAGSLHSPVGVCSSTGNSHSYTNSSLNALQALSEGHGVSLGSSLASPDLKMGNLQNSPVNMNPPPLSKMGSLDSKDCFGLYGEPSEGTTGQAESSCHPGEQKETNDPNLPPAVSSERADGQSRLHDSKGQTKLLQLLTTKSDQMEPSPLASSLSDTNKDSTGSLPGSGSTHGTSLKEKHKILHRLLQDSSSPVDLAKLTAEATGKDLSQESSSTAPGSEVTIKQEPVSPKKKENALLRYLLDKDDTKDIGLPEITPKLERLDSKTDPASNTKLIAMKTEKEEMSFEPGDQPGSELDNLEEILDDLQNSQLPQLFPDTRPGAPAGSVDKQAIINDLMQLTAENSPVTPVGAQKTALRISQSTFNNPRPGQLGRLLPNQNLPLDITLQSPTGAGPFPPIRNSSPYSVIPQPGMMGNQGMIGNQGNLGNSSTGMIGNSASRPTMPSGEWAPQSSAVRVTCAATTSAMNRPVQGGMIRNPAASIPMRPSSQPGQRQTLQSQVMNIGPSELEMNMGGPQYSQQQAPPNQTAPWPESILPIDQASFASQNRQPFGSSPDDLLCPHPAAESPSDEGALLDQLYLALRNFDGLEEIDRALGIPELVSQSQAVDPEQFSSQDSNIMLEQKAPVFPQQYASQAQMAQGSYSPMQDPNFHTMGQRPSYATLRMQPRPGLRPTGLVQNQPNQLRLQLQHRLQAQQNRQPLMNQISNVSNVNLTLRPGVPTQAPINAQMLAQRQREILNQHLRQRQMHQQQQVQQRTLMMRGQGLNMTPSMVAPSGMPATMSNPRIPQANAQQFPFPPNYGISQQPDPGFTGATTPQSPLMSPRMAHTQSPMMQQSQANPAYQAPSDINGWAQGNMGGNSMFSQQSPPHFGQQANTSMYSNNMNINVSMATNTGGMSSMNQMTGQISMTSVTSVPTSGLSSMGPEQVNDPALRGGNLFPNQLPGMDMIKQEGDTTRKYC
Photoreceptor-specific nuclear receptor (Homo sapiens), sequence (Q9Y5X4 whole entry, looked up): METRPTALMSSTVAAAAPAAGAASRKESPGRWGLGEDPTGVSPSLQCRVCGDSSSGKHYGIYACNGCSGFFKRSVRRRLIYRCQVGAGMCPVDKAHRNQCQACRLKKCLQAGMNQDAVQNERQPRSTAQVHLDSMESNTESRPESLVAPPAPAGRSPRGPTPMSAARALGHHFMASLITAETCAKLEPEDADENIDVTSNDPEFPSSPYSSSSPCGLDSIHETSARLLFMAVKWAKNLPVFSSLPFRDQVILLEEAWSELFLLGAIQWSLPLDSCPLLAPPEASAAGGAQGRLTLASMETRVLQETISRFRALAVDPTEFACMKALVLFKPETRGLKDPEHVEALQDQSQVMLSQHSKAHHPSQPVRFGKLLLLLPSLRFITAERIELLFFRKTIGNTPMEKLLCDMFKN
Receptor-interacting serine/threonine-protein kinase 2 (Homo sapiens), sequence (O43353 whole entry, looked up): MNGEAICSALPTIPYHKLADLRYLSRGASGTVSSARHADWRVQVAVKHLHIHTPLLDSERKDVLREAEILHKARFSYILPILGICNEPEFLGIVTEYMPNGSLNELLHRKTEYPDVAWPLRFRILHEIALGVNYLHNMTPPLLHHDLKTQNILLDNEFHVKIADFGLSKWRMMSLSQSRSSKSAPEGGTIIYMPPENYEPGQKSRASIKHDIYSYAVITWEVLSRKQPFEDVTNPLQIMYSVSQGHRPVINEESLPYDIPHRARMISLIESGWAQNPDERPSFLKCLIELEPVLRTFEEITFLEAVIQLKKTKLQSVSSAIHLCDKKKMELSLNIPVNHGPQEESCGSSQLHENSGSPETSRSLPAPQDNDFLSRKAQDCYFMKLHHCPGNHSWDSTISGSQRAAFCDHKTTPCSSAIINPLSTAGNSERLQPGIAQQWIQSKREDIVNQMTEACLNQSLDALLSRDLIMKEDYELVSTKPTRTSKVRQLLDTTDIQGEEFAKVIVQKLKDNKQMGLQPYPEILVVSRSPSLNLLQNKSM

Take `CCC(c1nnnn1Cc1ccccc1)N1CCC(n2c(=O)[nH]c3ccccc32)CC1` (stereo not drawn): the results for the inhibition in assay [1] and in [2] were -50.1% and 0.59%, respectively.

Take `CC(C)CNc1c2c(nc3ccccc13)CCC2`: the results for the inhibition in assay [1] and in [2] were 7.81% and 17.3%, respectively.

For the molecule `CC(=O)OC1C2(CC3N4C(=O)C5(CO)SSC4(CC31O)C(=O)N5C)OC(C)C(C)(C)C2=O` (stereo not drawn), the inhibition (in general, the drop in the measured response relative to a control, in per cent) is 95.9% (active) in assay [3]; 94.1% (active) in [4]; 41.9% (active) in assay [5]; 0.4% in assay [6]; 98.8% (active) in assay [7]; 99.1% (active) in [8]. The inhibition in assay [9] was 96.3% (active); in [10] it was 110% (active); in [11] it was 98.4% (active); in assay [12], 97.4% (active).

`CC(C)(O)/C=C/C(=O)C(C)(O)C1C(O)CC2(C)C3CC=C4C(C=C(O)C(=O)C4(C)C)C3(C)C(=O)CC12C` (stereo not drawn): the inhibition in assay [3] was 70.1% (active); in assay [4], 74% (active); in assay [9], 66% (active); in assay [10] it was 79.3% (active); in assay [11], 78.9% (active); in assay [12] it was 86.1% (active). The inhibition in assay [13] was 62.2% (active); in assay [14] it was 96.5% (active).

`COC(=O)c1ccc(NC(=O)CSc2nc3ccc(N4C(=O)C5C6C=CC(C6)C5C4=O)cc3s2)cc1` (stereo not drawn): the inhibition was -22.8% in assay [3], -0.23% in assay [4], 24.8% in [13] and -3.51% in assay [14].

In the case of `O=c1[nH]c2ccccc2n1C1CCN(C(c2cc3ccccc3o2)c2nnnn2-c2ccc3c(c2)OCCO3)CC1` (stereo not drawn), the inhibition was -27.1% in assay [1] and 8.97% in assay [2].

In the case of `CN1CCN(c2cccc3c2C(=O)c2ccccc2C3=O)CC1`, the inhibition is 20.1% in assay [1] and 14.8% in [2].

For the molecule `COc1ccc(-n2nnnc2C(c2cccc(OC)c2OC)N2CCC(n3c(=O)[nH]c4ccccc43)CC2)cc1` (stereo not drawn), the inhibition was -18.7% in assay [1] and 3.33% in assay [2].

In the case of `CCCCn1nnnc1C(CCSC)N1CCC(n2c(=O)[nH]c3ccccc32)CC1` (stereo not drawn), the inhibition in assay [1] was -63.4%; in assay [2], 6.98%.

Take `CCCOC(=O)c1ccc(-[n+]2c(-c3ccccc3)cc(-c3ccccc3)cc2-c2ccccc2)cc1`: the inhibition was 44.1% (active) in [3]; 65.5% (active) in assay [4]; 64.9% (active) in assay [9]; 110% (active) in [10]; 88.8% (active) in assay [11]; 96.6% (active) in assay [12]. Also, the inhibition in assay [13] was 31.1%; in assay [14], 31.8%.

`Cc1cccc(-n2c(C)nc3ccccc3c2=O)c1C`: the inhibition in assay [1] is 2%; in [2], 9.3%.

Take `CC(=O)c1cn(Cc2ccccc2F)c2ccccc12`: the inhibition was -1.96% in assay [1] and 35.7% (active) in assay [2].

Regarding `CC(=CCOc1ccc2ccc(=O)oc2c1)C1=CC(=O)C(C)(C)O1`, the results for the inhibition in [1] and in assay [2] were 17.3% and 35.2% (active), respectively.

Consider `CN1C2CCC1/C(=C/c1ccccn1)C(=O)/C2=C\c1ccccn1`, for which the inhibition in assay [3] was -0.02%; in assay [4] it was 80.8% (active); in [13], 75% (active); in assay [14], 70.9% (active).

In the case of `COC(=O)C1=C(c2ccc(-c3ccccc3)c(F)c2)C[C@@H]2CC[C@H]1N2C(=O)NC1CC1`, the inhibition in assay [1] was 15.1%; in assay [2], 25.6% (active).

Consider `COc1cc2nc(CN3CC=C(c4ccccc4)CC3)[nH]c(=O)c2cc1OC`, for which the inhibition is 37.9% in [3]; 39.7% (active) in assay [4]; 72.7% (active) in assay [9]; 97.1% (active) in assay [10]; 77.1% (active) in [11]; 73.8% (active) in assay [12]. The inhibition is -4.49% in assay [13] and 24.4% in assay [14].

Regarding `CCN(CC)C(=O)c1ccc(NC(=O)c2cccc(S(=O)(=O)N3CCN(Cc4ccccc4)CC3)c2)cc1`, the inhibition in [1] is -1.69%; in [2], 20.8%.

As for `C[C@H]1CCC[C@H](O)CCCCCc2cc(O)cc(O)c2C(=O)O1`, the inhibition in assay [1] was -4.86%; in assay [2] it was 15.5%.

With `COC(=O)C[C@]1(C(=O)OC)CN(C#N)N(c2ccc(Cl)cc2)C12c1ccccc1-c1ccccc12`, the inhibition is 17.7% in assay [3]; 63.2% (active) in assay [4]; 34.7% (active) in assay [9]; 61.1% (active) in assay [10]; 58.2% (active) in assay [11]; 69.2% (active) in assay [12].

In the case of `C1=NCCc2c1[nH]c1ccccc21`, the inhibition in assay [3] is 27.8%; in assay [4], -13.4%; in assay [9] it was 14.4%; in assay [10] it was 50.2% (active); in assay [11] it was 44.8% (active); in assay [12] it was -11.6%.

Consider `Cc1cccc(C)c1-n1nnnc1C(c1cccs1)N1CCC2(CC1)C(=O)NCN2c1ccccc1` (stereo not drawn), for which the inhibition was 22.3% in assay [1] and 4.87% in [2].

Turning to `COc1ccc(-n2nnnc2C(c2cccs2)N2CCC(n3c(=O)[nH]c4ccccc43)CC2)cc1` (stereo not drawn), the inhibition in [1] is -25.6%; in assay [2], -13.5%.

Regarding `COc1ccc(-n2nnnc2C(c2ccccc2)N2CCC(n3c(=O)[nH]c4ccccc43)CC2)cc1` (stereo not drawn), the inhibition in [1] is -22.4%; in assay [2] it was 5.11%.

For `CNC(=O)c1cccn(Cc2ccc(C(F)(F)F)cc2)c1=O`, the inhibition is 30.3% in [3]; -34.3% in assay [4]; 47.7% (active) in [9]; 65.9% (active) in assay [10]; 54.3% (active) in assay [11]; -78.8% in [12].

Turning to `CC(=NNC(=S)N1CC2CCC(CC2)C1)c1nccs1`, the inhibition was 62.2% (active) in [1] and 74.4% (active) in assay [2].

With `CCCCCCN=C(CC)c1c(O)n(CCCC)c(=O)[nH]c1=O`, the inhibition was 84.2% (active) in [7] and 56.9% in assay [8].

For the molecule `CCOC(=O)[C@]12Cc3cc(C)ccc3[C@H]1N(C1CCCCC1)C(=O)c1cc(OC)ccc12`, the inhibition in [9] is 63.5% (active); in assay [10] it was 97.4% (active); in assay [11] it was 78.2% (active); in assay [12], 87.9% (active).
